# GPR151 activ: activators of human GPR151, primary screen, cell-based, PathHunter beta-arrestin, luminescence | G-protein coupled receptor 151 (Homo sapiens), Q8TDV0 | PathHunter beta-arrestin GPR151 cells | activation, % at 11.2 µM | 650,000 compounds, 1% hits | AID 1508602, 2020; in the data active = activation above about 4.9%;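 also: 0% = median of compound wells and 100% = cells with positive control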
# Target sequence (Q8TDV0 whole entry, looked up): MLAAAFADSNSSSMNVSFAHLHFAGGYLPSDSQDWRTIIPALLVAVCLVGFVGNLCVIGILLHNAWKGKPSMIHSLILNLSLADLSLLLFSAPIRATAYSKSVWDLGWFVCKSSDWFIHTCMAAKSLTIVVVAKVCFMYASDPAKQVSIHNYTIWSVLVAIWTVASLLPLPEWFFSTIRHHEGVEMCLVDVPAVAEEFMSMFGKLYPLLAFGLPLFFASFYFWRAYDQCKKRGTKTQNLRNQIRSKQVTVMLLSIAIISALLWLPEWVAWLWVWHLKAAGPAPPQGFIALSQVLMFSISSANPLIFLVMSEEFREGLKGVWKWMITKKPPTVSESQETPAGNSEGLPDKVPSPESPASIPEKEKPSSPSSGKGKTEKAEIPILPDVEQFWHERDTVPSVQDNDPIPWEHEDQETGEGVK
# MITF primary: MITF inhibitors, primary screen, biochemical, AlphaScreen, human | Microphthalmia-associated transcription factor (Homo sapiens), O75030 | inhibition, % at 2.6 µM | 650,000 compounds, 0.91% hits | AID 1259374, 2018 | AlphaScreen MITF homodimerization, bead proximity signal; in the data active = inhibition above about 50%;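 also: 0% = vehicle wells with protein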
# FBW7 activator: FBW7 E3 ligase activators, primary screen, biochemical, AlphaScreen, human; F-box/WD repeat-containing protein 7 (Homo sapiens), Q969H0; AlphaScreen FBW7–phospho-cyclin E peptide binding, activator screen; normalized activity (activation), % at 26.1 µM; 650,000 compounds, 0.13% hits; in the data active = normalized activity above about 1.9%;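 also: purified mutant Fbw7 with reduced substrate affinity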
# TEAD-YAP block: TEAD-YAP interaction inhibition, primary screen, TEAD-YAP interaction inhibitor project, luminescence, HEK-TIYL cells | TEAD-Gal4/YAP UAS-luciferase luminescence | 640,000 compounds, 1.4% hits | inhibition, % at 9.12 µM; in the data active = inhibition above about 32%;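 also: 0% = median of test compound wells and 100% = reference inhibitor wells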
# * = called active by the depositor. Only some compounds are listed: those with a hit (about 3.5% of all), similar ones and a draw of the others.
SMILES,GPR151 activ,MITF primary,FBW7 activator,TEAD-YAP block
CN1CCN(c2ccnc3c(-c4ccc(O)cc4)cnn23)CC1,0,78*,-1,43*
CC(=O)Oc1ccc2c(=O)c(-c3ccc4c(c3)OCCCO4)coc2c1,-2,4,0,67*
O=C(Nc1cccc(Cl)c1N1CCOCC1)c1cccc(I)c1,-1,4,0,4
CNC(=O)CSc1ncnc2c1cnn2-c1ccc(Cl)cc1,2,-3,0,0
COc1ccc(CCNC(=S)NN2CCOCC2)cc1OC,1,-25,0,-9
Cc1ccc(-c2c(NC3CCCC3)c(=O)c2=O)cc1C,1,12,0,32*
CN1C(=O)c2ccc(NC(=O)COc3ccc(Cl)cc3)cc2C1=O,0,-8,0,-2
COc1ccc(Cl)cc1NC(=O)CSc1nc(N)cc(N)n1,0,0,0,-8
CC(C)N(CCNc1ncnc2nc(N3CCCC3CO)[nH]c12)C(C)C (stereo not drawn),-1,13,0,2
COc1ccc(C(=O)Nc2cc(C)ccc2O)cc1,-9,-5,0,44*
c1ccc(C2CCC(N3CCN(C4CCCC4)CC3)CC2)cc1 (stereo not drawn),-1,19,0,3
COc1cc(C(=O)N/N=C/c2ccc(O)cc2)cc(OC)c1OC,-1,3,0,57*
CCC(c1nnnn1C1CCCC1)N1CCN(c2ccc([N+](=O)[O-])cc2)CC1 (stereo not drawn),1,-2,0,-7
CC(C)n1cnc2c(NC3CCN(Cc4ccccc4)CC3)nc(Cl)nc21,1,-2,0,47*
COc1cc(C(Nc2cccc(C)n2)c2ccc3ccc(C)nc3c2O)cc(OC)c1O (stereo not drawn),2,3,0,33*
O=C(Cn1cnc2c(-c3ccc(F)cc3)csc2c1=O)NCc1ccccc1,0,0,0,49*
COc1ccc(CCNc2cc(C)nc(Oc3ccccc3)n2)cc1,3,19,0,35*
CCOc1ccc(S(=O)(=O)NCc2ccncc2)cc1C,0,-2,0,55*
Cc1cnc(Nc2ccc(N3CCOCC3)cc2)nc1NCCN1CCOCC1,1,1,0,0
O=C(N/N=C/c1ccc(O)cc1O)c1cccs1,-4,83*,0,-25
CNc1c(C)ccc2c1C(=O)c1ccccc1C2=O,-1,84*,-2,-43
Clc1ccccc1CNc1ncnc2ccccc12,2,8,0,48*
Cc1ccc(N(CC(=O)Nc2ccc3c(c2)OCCO3)S(C)(=O)=O)c(C)c1,0,12,0,2
COc1ccc(N(/C=C2\Sc3ccccc3C2=O)C(=O)c2ccc(C)cc2)cc1,-9,-7,0,41*
Cn1c(C(=O)NCc2cccs2)cc2c(=O)n3ccccc3nc21,0,1,0,-47
SMILES,GPR151 activ,MITF primary,FBW7 activator,TEAD-YAP block
COC(=O)C(Cc1ccccc1)N=Cc1c(O)[nH]c(=O)[nH]c1=O (stereo not drawn),1,-8,0,0
Clc1ccc(-c2ccc(OCCN3CCOCC3)nc2)cc1,0,11,0,5
Cc1noc(C)c1-c1nc(NCc2ccccc2)c2ncn(C3CCCCC3)c2n1,-1,13,0,-21
CC(=O)Nc1nnc(COc2ccc(C)cc2C)s1,-1,13,0,-27
CCN1CCN(CCCOc2ccc(Cl)c(Cl)c2)CC1,1,28,0,-12
CCN1/C(=C/c2cc[n+](-c3ccc(Cl)cc3)cc2)C=Cc2ccccc21,1,28,-1,91*
CCCOC(=O)c1ccc(NC(=O)c2ccc3c(c2)OCCO3)cc1,-1,-2,0,41*
COc1ccc(N/C=C/C(=O)c2cc(OC)c(OC)c(OC)c2)cc1,-1,15,0,42*
CS(=O)(=O)N1CCN(C(=O)c2ccc3c(c2)OCO3)CC1,3,4,0,-1
CCOC(=O)C(NC(=O)CC)(Nc1sc2c(c1C(=O)OC)CCN(C)C2)C(F)(F)F (stereo not drawn),-1,-6,3.4*,-11
COc1ccc(-c2noc(CC(=O)N(C)Cc3ccco3)n2)cc1,4,3,0,-4
